{"source": "paper PMC5540273", "about": "(PLoS ONE, 2017);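 note: kd values determined as follow-up on hits from a single-replicate KINOMEscan panel screen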"}
{"system": "T1, MEK5", "T1 construct": "gene MAP2K5", "units": {"Kd": "nM"}}
{"molecule": "COc1cc2nccc(Nc3ccc(OCc4ccc(NC(C)=O)cc4)cc3)c2cc1OC.Cl", "note": "[GW440135]", "Kd": 52}
{"molecule": "COc1cc(Nc2nccc(N3CCC(NC(=O)C4COc5ccccc5O4)C3)n2)cc(OC)c1OC", "note": "(centres unmarked) [GSK1379761]", "Kd": 180}
{"molecule": "COc1cc2ncn(-c3cc(OCCCc4ccccc4)c(C(N)=O)s3)c2cc1OC", "note": "[GSK205189]", "Kd": 280}
{"molecule": "COc1cc2nccc(Nc3cccc(Oc4ccccc4)c3)c2cc1OC.Cl", "note": "[GW284543]", "Kd": 11}
{"molecule": "Nc1nccc2scc(-c3ccc4c(c3)CCN4C(=O)Cc3ccccc3)c12", "note": "[GSK2576924]", "Kd": 530}
{"molecule": "Cc1ccc(Oc2ccc(Nc3ncnc4cc[nH]c34)cc2C)cn1", "Kd": 9}
{"molecule": "Nc1n[nH]c2ncc(-c3ccccc3)cc12", "note": "[SB-517081]", "Kd": 660}
{"molecule": "COc1cc2ncn(-c3cc(OCc4ccncc4Br)c(C(N)=O)s3)c2cc1OC", "note": "[GW854278]", "Kd": 78}
{"molecule": "COc1cccc(-n2cnc3c(N)ncnc32)c1", "note": "[SKF-97416]", "Kd": 1300}
{"molecule": "COc1cc2ncn(-c3cc(OCc4ccc(S(C)(=O)=O)cc4)c(C(N)=O)s3)c2cc1OC", "note": "[GW869979]", "Kd": 470}
{"molecule": "COc1cc2ncn(-c3cc(OCc4ccncc4)c(C(N)=O)s3)c2cc1OC", "note": "[GSK336313]", "Kd": 670}
{"system": "MYLK2", "units": {"Kd": "nM"}}
{"molecule": "O=C(Nc1n[nH]c2nc(-c3ccccc3)c(Br)cc12)C1CC1", "note": "[SB-708998]", "Kd": 60}
{"molecule": "O=C(Nc1n[nH]c2cc(-c3ccccc3F)ccc12)C1CC1", "note": "[SB-733371]", "Kd": 110}
{"molecule": "O=C(Nc1n[nH]c2nc(-c3ccccc3)c(Cl)cc12)C1CC1", "note": "[SB-734909]", "Kd": 150}
